Legend:
Type in all cases: functional
[1] = tested on: Plasmodium falciparum; assay: GSK_TCMDC: Inhibition of Plasmodium falciparum 3D7 in whole red blood cells, using parasite LDH activity as an index of growth. Test compounds present at 2uM
[2] = tested on: Plasmodium falciparum; assay: GSK_TCMDC: Inhibition of Plasmodium falciparum Dd2 in whole red blood cells, using parasite LDH activity as an index of growth. Test compounds present at 2uM
[3] = tested on: HepG2; assay: GSK_TCMDC: Percent inhibition of human HepG2 cell line. Test compounds present at 10uM.

| Compound | Inhibition [1] [%] | Inhibition [2] [%] | Inhibition [3] [%] |
| --- | --- | --- | --- |
| N#CC(c1cccc(Cl)c1)c1ccc2c(C(F)(F)F)cc(C(F)(F)F)nc2n1 (configuration not stated) | 96 | 97 | 52 |
| Cc1cccc(-n2c(Nc3ccc(C)c(Cl)c3)nc3ccc(S(=O)(=O)NC(C)C(C)C)cc32)c1 (configuration not stated) | 97 | 97 | 0 |
| COc1ccccc1C1CCN(C2CCC(NC(=O)c3ccc4[nH]c(-c5ccc(C)cc5)nc4c3)CC2)CC1 (configuration not stated) | 100 | 100 | 100 |
| COc1ccc(OCCn2cc(C(=O)c3ccco3)c3ccccc32)cc1 | 98 | 61 | 17 |
